Laboratory results: PubChem BioAssay (EPA / NIEHS)
Records with an inconclusive call do not appear. The source made the active and inactive calls. Rule for the calls: active = hit-call score of the fitted dose curve at least 0.9, where 1 is the maximum; inconclusive = response in the unintended direction; inactive = score below 0.9.

Target: AR (gene 367) (UniProt P10275)
Experiment: ACEA_AR_antagonist_80hr: ACEA Biosciences xCELLigence Real-Time Cell Analysis on Androgen Receptor Antagonism for Proliferation (AID 2283787)
Experimental: ACEA_AR_antagonist is a cell-based, single-readout assay that uses 22Rv1, a human prostate cancer cell line, with measurements taken at 80 hours after chemical dosing in a 384-well plate, although TO5 and TO6 (mc0.srcf) used a 96-well plate. Differences in plate size can be ignored given data normalization.ACEA_AR_antagonist_80hr is one of two assay component(s) measured or calculated from the ACEA_AR assay. It is designed to make measurements of real-time cell-growth kinetics, a form of growth reporter, as detected with electrical impedance signals by Real-Time Cell Electrode Sensor (RT-CES) technology.Data from the assay component ACEA_AR_antagonist_80hr was analyzed in the positive analysis fitting direction relative to DMSO as the negative control and baseline of activity. Using a type of growth reporter, measures of the cells for loss-of-signal activity can be used to understand the signaling at the pathway-level as they relate to the gene AR. Furthermore, this assay endpoint can be referred to as a primary readout, because this assay has produced multiple assay endpoints where this one serves a signaling function. To generalize the intended target to other relatable targets, this assay endpoint is annotated to the nuclear receptor intended target family, where the subfamily is steroidal.
The xCELLigence system Multi-E-Plate stations were used to measure the time-dependent response to chemicals. Each compound was tested in an eight-point, 1:4 serial dilution series starting at a maximum final concentration of 100 uM. A maximum starting concentration of 0.5% DMSO was present in the 100 uM chemical samples and was diluted along with the test article dilution series. The screen was performed in biological duplicate using two separate, 96-well, E-Plates 96 for each dilution series (n = 2). Positive controls (MG132 and testosterone) and a negative control (assay media) were tested in quadruplicate on each testing plate. […] Reference compounds were tested with 8 concentrations with 1:5 serial dilutions. All screening was carried out by ACEA Biosciences, Inc. (San Diego, CA). 22Rv1 cells purchased from ATCC were maintained in media supplemented with 10% fetal bovine serum (FBS). Before screening, 22Rv1 cells were preconditioned in assay medium. Cells were then detached and seeded in E-Plates 96 in assay medium. After overnight monitoring of growth once every hour, compounds were added to […] cells and remained in the medium until the end of the experiment. Cellular responses were then recorded once every 5 min for the first 5 h, and once every hour for an additional 100 h.

Sequence of AR (gene 367) (P10275 whole entry, looked up): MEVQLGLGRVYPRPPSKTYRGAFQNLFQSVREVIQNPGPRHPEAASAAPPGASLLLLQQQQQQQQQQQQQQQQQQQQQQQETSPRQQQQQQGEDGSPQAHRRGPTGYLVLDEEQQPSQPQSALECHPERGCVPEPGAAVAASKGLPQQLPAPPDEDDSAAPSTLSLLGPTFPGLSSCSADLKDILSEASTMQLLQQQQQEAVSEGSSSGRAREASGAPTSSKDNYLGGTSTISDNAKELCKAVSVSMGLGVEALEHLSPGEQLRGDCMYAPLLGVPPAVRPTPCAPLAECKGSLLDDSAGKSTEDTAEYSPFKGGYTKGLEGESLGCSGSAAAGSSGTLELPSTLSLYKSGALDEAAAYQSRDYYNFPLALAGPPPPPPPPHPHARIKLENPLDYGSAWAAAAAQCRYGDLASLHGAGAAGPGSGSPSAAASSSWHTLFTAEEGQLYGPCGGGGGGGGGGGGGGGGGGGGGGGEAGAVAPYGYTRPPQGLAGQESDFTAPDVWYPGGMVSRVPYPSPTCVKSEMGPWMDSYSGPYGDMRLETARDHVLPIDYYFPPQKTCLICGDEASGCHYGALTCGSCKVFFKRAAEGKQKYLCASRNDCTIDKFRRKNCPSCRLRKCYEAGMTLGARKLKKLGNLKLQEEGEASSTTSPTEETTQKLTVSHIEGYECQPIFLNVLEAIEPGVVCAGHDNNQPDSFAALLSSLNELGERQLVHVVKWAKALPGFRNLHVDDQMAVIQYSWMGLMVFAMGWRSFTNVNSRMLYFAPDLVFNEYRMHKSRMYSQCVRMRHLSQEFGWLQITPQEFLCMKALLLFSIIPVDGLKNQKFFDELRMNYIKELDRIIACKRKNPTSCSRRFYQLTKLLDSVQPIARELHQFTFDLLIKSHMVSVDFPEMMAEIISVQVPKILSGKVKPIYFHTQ

SMILES | AC50 | outcome
CCN(CC)C(=S)SSC(=S)N(CC)CC | 25.6 µM (active) | –
COc1cc(C(C)C)c2c(c1)S(=O)(=O)N(COc1cc(=O)n3cccc(OCCN4CCCCC4)c3n1)C2=O | 18 µM (active) | –
COCc1nnc(-c2ccc[n+]([O-])c2)n1-c1c(Cl)c(Cl)cc2[nH]c(=O)c(=O)[nH]c12 | – | inactive
C=CCc1cc(S(=O)(=O)c2ccc(O)c(CC=C)c2)ccc1O | 26.2 µM (active) | –
CCc1cccc(CC)c1N | 7.11 µM (active) | –
OCc1ccccc1 | – | inactive
CCCCC(CC)C(=O)OCCOCCOCCOC(=O)C(CC)CCCC (stereo unspecified) | 65.8 µM (active) | –
COc1cc2c(c(OC)c1OC)-c1ccc(OC)c(=O)cc1[C@@H](NC(C)=O)CC2 | 0.00409 µM (active) | –
CCCCCCCCCCCCCCCCOS(=O)(=O)O | 46.2 µM (active) | –
OCCOCCOCCO | – | inactive
CCCCCCOC(=O)CC(CC(=O)OCCCCCC)(OC(=O)CCC)C(=O)OCCCCCC | – | inactive
